Bioassay records (PubChem)
VP16 counter: Gal4-VP16 reporter inhibition counter-screen | Drosophila S2 Gal4-VP16 UAS-luciferase, luminescence, 20 h | Potency, µM (highest dose often 53.6 µM), most hits filed as inhibitors | 310,000 compounds, 3.5% hits;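 note: Gal4-VP16 expression switched on by copper sulfate through the metallothionein promoter; nearly all actives have a fitted effect of over 50% in size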
Luc counter: counter-screen: inhibitors of Kinase-Glo firefly luciferase. 200,000 compounds, 0.28% hits. AID 1379. Potency, µM (titrated, usually from 38.3 µM), most hits filed as inhibitors. Kinase-Glo luciferase, ATP luminescence, 8 min; note: nearly all actives have a fitted effect of over 60% in size
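Compounds were added to a substrate mix at pH 7.2 (50 mM imidazole, 10 uM ATP, within the enzyme's linear range), followed by Kinase-Glo detection reagent; luminescence was measured after 8 minutes at ambient temperature.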
RORg inh: inhibitors of mouse ROR gamma transcriptional activity. Drosophila S2 Gal4-RORgamma UAS-luciferase reporter, 20 h. 310,000 compounds, 5.4% hits. P51450. Potency, µM (top dose mostly 53.6 µM), actives largely listed as inhibitors; note: nearly all actives have a fitted effect of over 60% in size
Target sequence (P51450 whole entry, looked up, the tested form may be a part): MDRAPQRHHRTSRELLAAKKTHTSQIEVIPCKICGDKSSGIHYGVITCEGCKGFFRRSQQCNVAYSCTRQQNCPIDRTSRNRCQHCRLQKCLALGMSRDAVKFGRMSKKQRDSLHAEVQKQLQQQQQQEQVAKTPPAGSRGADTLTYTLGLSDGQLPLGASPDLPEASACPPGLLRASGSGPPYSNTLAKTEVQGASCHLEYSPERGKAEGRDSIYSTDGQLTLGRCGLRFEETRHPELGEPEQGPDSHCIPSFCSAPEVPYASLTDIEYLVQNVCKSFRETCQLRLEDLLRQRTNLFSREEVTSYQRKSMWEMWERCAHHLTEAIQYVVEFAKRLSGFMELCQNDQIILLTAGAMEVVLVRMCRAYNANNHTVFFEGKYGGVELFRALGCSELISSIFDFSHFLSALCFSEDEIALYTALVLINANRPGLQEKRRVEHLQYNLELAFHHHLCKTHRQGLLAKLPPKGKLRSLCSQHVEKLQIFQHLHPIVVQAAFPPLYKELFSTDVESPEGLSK
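Using a luciferase readout, inhibitors were identified by reduced reporter activity in Drosophila cells coexpressing a copper-inducible Gal4–ROR gamma fusion and UAS-driven Photinus luciferase, incubated 20 hr after 700 uM copper sulfate.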
Numbers stand for hits; i = inactive; ? = inconclusive; nt = not tested or not shown; [ ] = remark or other dose. Compounds with a hit are over-represented: about 6.4% of the library has one in this group of screens. Calls come from the whole dose curve; as a rule, active = well fitted curve in the direction sought with a large enough effect; inconclusive = small, poorly fitted or top-dose-only effect, or another doubt; inactive = no such curve, though single readings can be large; an effect the other way counts as inactive or inconclusive.

SMILES | VP16 counter | Luc counter | RORg inh
COc1ccccc1CNS(=O)(=O)c1cc2c3c(c1)C(C)C(=O)N3CCC2 (stereo unspecified) | i | nt | i
COc1ccc(O)c(/C=N/NC(=O)c2ccc(CSc3nc(C)cc(C)n3)cc2)c1 | 2.51µM | i | 1.26µM
O=C(c1cccc(F)c1)N1CCC[C@@]2(CCN(Cc3ccccc3)C2)C1 | i | i | i
CC(C)c1ccc(NC(=S)NN(c2ccccc2)c2ccccc2)cc1 | 5µM | i | 3.2µM
O=C(/C=C/c1ccc(O)c(O)c1)O[C@@H]1C[C@@](O)(C(=O)O)C[C@H](O)[C@@H]1O | i | i | i
O=C(Cn1cncn1)N/N=C/c1ccc(Cl)cc1 | i | i | i
N=c1ccn(Cc2ccccc2Cl)cc1 | i | i | i
CC1=C(C(=O)Nc2ccccc2C)C(c2cccs2)NC(=S)N1 (stereo unspecified) | i | i | i
CCOC(=O)Cc1csc(NC(=O)CSc2nnc(-c3ccc(F)cc3)o2)n1 | ? | i | 4µM
O=C1/C(=C/c2cccnc2)SC(=S)N1c1ccc(F)cc1 | i | i | 11µM
Cc1ccccc1OCC(=O)Nc1ccccc1-c1ccccc1NC(=O)COc1ccccc1C | i | i | ?
CC(=O)Nc1ccc(NC(=O)C(F)(F)F)cc1 | i | i | i
CCNC(=S)NNC(=O)Cn1nc(C)cc1C | i | i | 10µM
Nc1nc(SCC(=O)c2cccs2)n[nH]1 | i | i | i
CCCCCC(=O)NNC1=NCC(Cc2cccc(Cl)c2)S1 (stereo unspecified) | 5.01µM | i | 0.794µM
C=CCc1ccccc1OCC(O)CN1CCN(CCN2C(=O)c3cccc4cccc(c34)C2=O)CC1 (stereo unspecified) | 11µM | i | i
Nc1c(Cl)ncnc1N/N=C/c1ccnc2ccccc12 | i | i | i
Cc1cccc(NC(=O)CN2C(=O)N/C(=C/c3ccc(C)o3)C2=O)c1 | 18µM | i | ?
O=C(NCCc1ccc(O)cc1)c1ccc(Cl)cc1 | ? | i | 1.58µM
O=C(Nc1cccc(NC(=O)c2cccc(Cl)c2)c1)c1cccnc1 | i | nt | i
CCc1ccccc1N(CC(=O)N1CCc2ccccc2C1)S(C)(=O)=O | i | nt | i
CC(=O)c1cccc(NC(=S)NC(=O)c2ccccc2C)c1 | i | i | i
O=C(NNS(=O)(=O)c1ccccc1[N+](=O)[O-])c1cc2ccccc2cc1O | i | nt | i
CCc1cc(C(N)=S)ccn1 | i | i | i
CC(NC(=O)c1cc(Br)ccc1Br)c1ccccc1 (stereo unspecified) | i | i | i
SMILES | VP16 counter | Luc counter | RORg inh
O=C1CS/C(=N/N=C/c2cccs2)N1 | ? | i | 0.56µM
c1ccc2nc(-c3ccc(N4CCOCC4)cc3)ccc2c1 | 1.3µM | ? | 1.4µM
Cc1cc(NC(=O)c2cc([N+](=O)[O-])cc([N+](=O)[O-])c2C)no1 | ? | i | i
C=CCS/C(N)=N\N=C\c1cc(Br)cc([N+](=O)[O-])c1O | 3.2µM | nt | 0.32µM
CC1CC(C)(C)NC(=S)N1CC(=O)N(C)Cc1ccccc1 (stereo unspecified) | i | i | 18µM
COc1ccc(C(=O)N2CCC3(CC2)CCN(c2ncccn2)CC3)cc1 | i | i | i
O=C(CC(CC(=O)c1ccccc1)C(=O)O)c1ccccc1 | i | i | i
CCn1cnc2cc(NCc3ccc(Br)cc3)ccc21 | i | nt | i
CCOc1cc(/C=N/Nc2nc(=O)[nH]nc2C)ccc1O | i | i | 8.9µM
CC1CCC(NC(=O)CC(NC(N)=O)c2ccccc2Cl)CC1 (stereo unspecified) | i | nt | i
COc1ccc(Cl)cc1NC(=O)CCc1ccccc1 | i | i | i
Cc1cccc(-n2ccc(=O)c(C(=O)Nc3ccc(S(=O)(=O)Nc4nccc(C)n4)cc3)n2)c1 | i | nt | i
Nc1c(-c2ccc(Cl)cc2)cnn1-c1ccccc1 | i | nt | i
N/C(=N\c1nc2ccccc2o1)NC(=O)c1cccc(Br)c1 | i | nt | i
CCCc1ccc(C(=O)NC(=O)c2ccccc2O)cc1 | 1.58µM | nt | 2.82µM
Cc1ccc(-c2nc(-c3ccncc3)no2)cc1C | ? | nt | 8.9µM
CCn1c(=O)c(C(=O)Nc2ncccc2C)c(O)c2ccccc21 | i | i | i
COc1ccc(/C=C/C(=O)Nc2ccc3c(c2)CCC3)cc1OC | 4µM | i | ?
O=C(NNC(=O)C1CCCN(S(=O)(=O)c2ccc3ccccc3c2)C1)C1CC1 (stereo unspecified) | i | i | i
COc1ccc(C(=O)CC(=O)C(=O)Nc2ccccc2Cl)cc1 | 3.16µM | nt | 6.31µM
Cc1cc(-c2nn(-c3ccccc3F)cc2CN2CCN(c3ccncc3)CC2)c(C)s1 | i | i | i
Cn1c(/N=C/c2c[nH]c3ccccc23)nc2ccccc21 | i | nt | i
O=C(Nc1nnc(-c2ccc(Cl)cc2)o1)C1CCCCC1 | i | nt | i
CC1CCN(CCn2c(=S)[nH]c3ccccc3c2=O)CC1 | i | nt | ?
Cc1cc2ncc(S(=O)(=O)C(C)(C)C)c(N)n2n1 | i | i | i
SMILES | VP16 counter | Luc counter | RORg inh
Cc1ccc(-c2ccc(/C=C3\C(=O)ON=C3c3ccccc3)o2)c([N+](=O)[O-])c1 | 16µM | i | ?
Cc1ccc(-c2cn3c(n2)CCCC3)cc1 | ? | i | 8.9µM
O=C1NC(=S)N/C1=C/c1cccc2ccccc12 | i | nt | i
COc1ccc(C2c3[nH]c4ccccc4c3C[C@H]3C(=O)N(c4ccccc4C(=O)N4CCC[C@H]4C(=O)O)C(=O)N23)cc1 (stereo partly specified) | i | nt | ?
CC1CCCC(n2c(=S)[nH]c3ccccc3c2=O)C1C (stereo unspecified) | 0.63µM | i | 0.28µM
CCOC(=O)c1nnn(-c2ccc([N+](=O)[O-])cc2)c1C | i | i | i
CCSC(=S)c1c(C)[nH]n(-c2ccccc2)c1=O | 1.1µM | nt | 0.35µM
CC(C)CNC(=O)c1cccc(Cn2cc(Cl)cn2)c1 | i | i | i
CN(C)C(CNC(=O)C1CCN(S(=O)(=O)c2cccc(Cl)c2Cl)CC1)c1ccccc1 (stereo unspecified) | i | nt | i
COc1ccccc1N1C(=O)c2ccc(C(=O)Nc3cccc(C(C)=O)c3)cc2C1=O | i | nt | i
C=CCn1c(N)c(-c2nc3ccccc3n2C)sc1=S | ? | i | i
Cc1nc2c(ncn2-c2ccccc2)c(=O)n1NC(=O)CN1CCCCC1 | i | nt | i
CC(=O)c1cccc(NC(=O)CC2S/C(=N/N=C3CCCCCC3)NC2=O)c1 (stereo unspecified) | i | nt | 10µM
CCc1sc(C(=O)Nc2cccc(C(C)=O)c2)cc1C | ? | i | 7.9µM
CC(C)Sc1nnc(NC(=O)CCc2ccccc2)s1 | i | i | i
CCOC(=O)/C(=N\Nc1ccc(Cl)cc1)Sc1nnc(-c2ccc(OC)cc2)n1C | 6.3µM | i | 4.5µM
CO[C@]12C(COC(N)=O)C3=C(C(=O)C(C)=C(N)C3=O)N1CC1NC12 (stereo partly specified) | i | i | i
CCc1cc2ccc(C)cc2nc1SCC(=O)NC1CCCC1 | i | nt | i
COc1ccc(-c2nnnn2-c2ccc(F)cc2F)cc1 | i | i | i
O=C(Nc1nccs1)c1ccc(S(=O)(=O)c2ccccc2)cc1 | i | i | i
